HCV inh = blocks hepatitis C virus. Huh7.5.1 HCVcc-Cre infection, luciferase reporter, 44 h. Potency, µM (top dose mostly 41.8 µM), for inactives: at the top dose activity change, negative = inhibition, most hits filed as inhibitors. hit rate 3.4% among 340,000. AID 651820; active means well fitted inhibition curve with a large enough effect; inconclusive means small, poorly fitted or top-dose-only effect, or another doubt; inactive means no such curve, though single readings can be large or run the other way; further: potency means the concentration at half of the fitted maximal effect; on the % scale 0 is the no-effect control and ±100 the full control effect
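Luciferase read-out (15 sec integration) after a 15 min room-temperature substrate step quantifies HCVcc-Cre infection. Cells, 1,000 per well, had compound added 4 h post-plating, then virus at ~0.5 moi, and were cultured 44 h.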
Marburg entry inh = Marburg virus entry inhibition; Potency, µM (doses to about 37.8 µM), for inactives: at the highest dose activity change, negative = inhibition, hits mostly inhibitors; Marburg virus pseudotyped entry inhibition, cell reporter; hit rate 1.8% among 300,000; calls by dose curve; tested in HEK293 cells; further: potency means the concentration at half of the fitted maximal effect; on the % scale 0 is the no-effect control and ±100 the full control effect
FMDV antiviral = foot and mouth disease virus antiviral activity; FMDV antiviral cell-based qHTS; Potency, µM (top dose mostly 57.9 µM), without a hit: at the highest dose activity change, negative = inhibition, hits mostly inhibitors; AID 1159524; hit rate 1.2% among 410,000; calls by dose curve; tested in HEK293T cells; further: read-out not given here; potency means the concentration at half of the fitted maximal effect; on the % scale 0 is the no-effect control and ±100 the full control effect; nearly all actives have a fitted effect of over 45% in size
HCMV antiviral = human cytomegalovirus inhibition. HFF cells, HCMV-luciferase reporter, 72 h; stronger effect = lower value. activity change, negative = inhibition, % at 57.5 µM. hit rate 4.5% among 410,000; in the data active means activity change below about -60%; inconclusive means no clear call, values can overlap the other calls; inactive means above about -39%; further: on the % scale 0 is the no-effect control and ±100 the full control effect
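HFF cells seeded 16 h at 37C, treated with compounds, infected with luciferase-reporter HCMV at MOI 1 PFU/cell; luciferase read at 72 h post infection, normalized to buffer-only and Salinomycin controls.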
SARS PLpro yeast = blocks SARS-CoV papain-like protease in a yeast assay; S. cerevisiae expressing SARS-CoV PLpro, growth rescue; Potency, µM (series often up to 32.9 µM), without a hit: top-dose activity, positive = growth rescue, most hits filed as activators; hit rate 0.19% among 330,000; AID 485353; calls by dose curve; further: potency means the concentration at half of the fitted maximal effect; 0% is about no effect; nearly all actives have a fitted effect of over 55% in size
LASV entry inh = Lassa virus entry inhibition; Potency, µM (top dose mostly 37.9 µM), without a hit: at the top dose activity change, negative = inhibition, actives largely listed as inhibitors; Lassa virus pseudotype entry inhibition, cell reporter; hit rate 1.2% among 300,000; AID 540256; calls by dose curve; tested in HEK293 cells; further: potency means the concentration at half of the fitted maximal effect; on the % scale 0 is the no-effect control and ±100 the full control effect; nearly all actives have a fitted effect of over 50% in size
Active calls of the source: *; ? = inconclusive; . = no result given; ! = not confirmed by another sample; [ ] = remark or other dose. Sampled rows, rich in hits. Any-hit rate of the full collection: about 8%.

SMILES	HCV inh	Marburg entry inh	FMDV antiviral	HCMV antiviral	SARS PLpro yeast	LASV entry inh
Oc1ccc(/C=N/Nc2ccnc3cc(Cl)ccc23)c(O)c1	10µM*	1.9%	26.3%	-25.6	0.9%	.
COCCCn1c(-c2ccc(S(=O)(=O)N3CCOCC3)cc2)csc1=Nc1ccccc1	?	27.3%	11.2µM*	-88.0*!	9.8%	-3.5%[46.1 µM]
Cc1ccc(Cl)cc1N1CCN(CCCNC(=O)c2nnc(Cc3cccc(Cl)c3)o2)CC1	.	?	?	-101.8*	.	?
COc1ccc(S(=O)(=O)N2C[C@@H](O)COC[C@@H]3O[C@H](CC(=O)NCCCN4CCOCC4)CC[C@H]32)cc1	.	.	-9.2%	-74.2*	.	.
CC(C)c1cccc(-c2nc3c(NCc4cccc(N(C)C)c4)nccc3[nH]2)c1	.	.	.	-0.3	.	.
CC(C)C[C@H](N)C(=O)N[C@H](C(=O)N[C@H](C(=O)N[C@@H](Cc1ccc(O)cc1)C(=O)N1CCC[C@H]1C(=O)N[C@@H](Cc1c[nH]c2ccccc12)C(=O)N[C@H](C(=O)N[C@@H](CCC(N)=O)C(=O)N[C@@H](CCCN=C(N)N)C(=O)O)[C@@H](C)O)C(C)C)C(C)C	.	.	-12.2%[6.7 µM]	.	.	.
COc1ccc(N2C(=O)[C@@H]3C[C@H]2CN3Cc2ccc3nccnc3c2)cc1Cl	.	.	-13.7%	.	.	.
COc1cc(NC(=O)C2CC(c3cccc(Br)c3)=NO2)cc(OC)c1OC (stereo not drawn)	-21.2%	?	-19.5%	15.0	1.4%	?
CCOc1ccc(C(=O)NCCCCNC(=O)c2ccc(OCC)cc2)cc1	?	28.1%	34.1%	47.0	2.1%	22.0%
COc1cc(=O)n2c(c1C(=O)NCc1ccc3c(c1)OCO3)CCN(C(=O)c1ccccc1F)CC2	.	.	-6.6%	.	.	.
Cc1cccc(NC(=O)CN(C)S(=O)(=O)c2cnc[nH]2)c1	4.8%	-1.1%	-9.0%	-14.0	6.0%	-11.1%
CCc1c(C)nc2cc(-c3cc(OC)cc(OC)c3)nn2c1N1CCCC1	?	3.66µM*	.	?	-27.8%	-24.8%
CCCCCCn1c([C@H](C)O)nc2ccccc21	.	-12.5%	.	.	.	.
O=C(O)CCSc1nc2ccccc2s1	0.1%	-21.6%	39.8µM*	-82.5*	-3.6%	-14.1%[14.3 µM]
O=C(NC1CCCC1)C(c1ccccn1)N(C(=O)c1csnn1)c1ccccc1Cl (stereo not drawn)	13.2%	-1.6%[46.1 µM]	14.2%	-65.9*	-3.9%	1.7%
C=CCNc1nc(NCc2ccc(NC(C)=O)cc2)c2sc(-c3ccccc3)cc2n1	.	.	45.1%	19.9	.	.
COc1ccc(-n2cc(CNCc3cccnc3)c(-c3cccc(F)c3)n2)cc1	0.0%	?	29.6%	11.5	-3.1%	9.7%
COc1ccccc1Nc1sc(C(=O)c2ccc(C)cc2C)c(N)c1S(=O)(=O)c1ccccc1	.	.	-14.2%	-6.5	.	-23.1%[46.1 µM]
COc1cc2[nH]c3c(N4CCN(c5ccccn5)CC4)ncnc3c2cc1OC	6.31µM*	10µM*	17.8µM*	.	9.9%	?
C[C@@H]1CN(Cc2ccc3c(c2)CN(C(=O)CCc2nc4ccc(F)cc4[nH]2)CCO3)C[C@H](C)O1	.	.	-1.3%	.	.	.
CCOC(=O)c1cc(-c2ccc(OC)cc2)n(CCC(=O)NC2CCC(C)CC2)c1C (stereo not drawn)	.	.	-2.5%	71.3	.	?
O=C1C[C@H](S(=O)(=O)c2ccccc2)[C@@H](/C=C/c2ccccc2)N1Cc1ccccc1	.	.	.	-4.3	.	.
Cc1cccc(NC(=O)CSc2nc3c([nH]c4ccccc43)c(=O)n2C)c1	-13.8%	.	16.6%	33.5	0.4%	?
COc1cccc(C(=O)/C=C/Nc2cc(C)ccc2O)c1	2.24µM*	?	20.3%	-79.4*	-16.1%	-13.6%
CCOc1cc(CNCCO)cc(Br)c1OCc1ccccc1	10µM*	?	-7.6%	?	-0.5%	?
SMILES	HCV inh	Marburg entry inh	FMDV antiviral	HCMV antiviral	SARS PLpro yeast	LASV entry inh
CC(=O)Nc1ccc(/C=C/c2ccc3cccc([N+](=O)[O-])c3n2)cc1	11.2µM*	.	-14.2%	-90.0*	-7.6%	.
CC(=O)c1cccc(OCc2cc(C(=O)N(C)Cc3nccs3)no2)c1	.	.	36.0%	-9.9	.	.
CC1=C(c2ccc(C)c(C)c2)S(=O)(=O)N=C1N1CCC(C(=O)N2CCC(C)CC2)CC1	.	.	-16.3%	2.5	.	-0.8%[46.1 µM]
O=C(CCCC(=O)c1ccc(F)cc1)c1ccc(F)cc1	0.0%	?	55.3%	-79.9*	-0.8%	?
CN(C)c1ccc(/C=N/NC(=O)c2ccccc2)cc1	-15.2%	-13.9%[46.1 µM]	-12.2%	24.6	-2.0%	10µM*
COc1ccccc1-c1ccc2n(c1=O)C[C@@H]1[C@@H](CO)[C@H](C(=O)NCCCN(C)C)N(C(C)=O)[C@H]21	.	.	.	3.1	.	.
CCOCCCNC(=O)C(c1ccc(Cl)cc1)N(Cc1cccs1)C(=O)c1ccc(NC(C)=O)cc1 (stereo not drawn)	.	10µM*	0.0%	-27.2	.	?
CCC(NC(=O)Nc1ccc(OC)c(OC)c1)c1c(-n2cccc2)sc2c1CCN(C)C2 (stereo not drawn)	.	.	-2.0%	-35.1	.	8.5%[46.1 µM]
CCOC(=O)C1=C(Cn2cnc3ccccc32)NC(=O)NC1c1cc(C)ccc1C (stereo not drawn)	?	?	?	19.0	-4.8%	?
COc1ccc(-c2nc3scc(CCNS(=O)(=O)c4cccc(C(C)=O)c4)n3n2)cc1	.	.	33.9%	50.9	.	-8.6%[46.1 µM]
Cc1ccc(C(=O)Nc2ccc3c(c2)CCC3)cc1	-25.9%	?	-20.4%	-74.4*	-2.0%	16.4µM*
Cc1ccc(-c2nnc(N3CCN(C(=O)COc4cccc(C)c4)CC3)c3ccccc23)cc1	?	?	25.1µM*	-34.2	-2.7%	?
CCOC(=O)CN1C(=O)[C@]2(OCCC=C[C@@H]2C)c2c(Br)cccc21	.	-20.1%[14.2 µM]	.	.	.	.
CC12CC[C@H]3[C@@H](CCC4(O)C[C@H](O)CCC34/C=N/NC(=O)c3ccc(O)cc3)C1(O)CCC2C1=CC(=O)OC1 (stereo partly drawn)	0.3%	.	-21.3%	-22.1	1.3%	.
CSc1nc2c(c(=O)[nH]c(=O)n2C)n1Cc1ccc(Cl)cc1	25.1µM*	-4.6%	-12.6%	19.2	-3.3%	-0.2%
Cc1ccc(/C=C/c2nc3ccccc3[nH]2)cc1	.	.	8.91µM*	-91.2*	.	2.24µM*
c1ccc(Oc2cccc(OCCCCN3CCCC3)c2)cc1	10µM*	20.6µM*	-21.5%	?	-4.7%	-18.3%
Cc1cccc(Cn2c(SCC(=O)Nc3ccccc3)nc3c2c(=O)[nH]c(=O)n3C)c1	25.1µM*	.	-24.2%	23.2	3.6%	.
CCCc1c(-c2cccc(Cl)c2)ncn1Cc1cccc(-c2ccccc2)c1	.	.	-27.2%	-15.9	.	.
CCOc1ccc(N(CC)S(=O)(=O)N2CCCC(C(=O)NCc3ccccc3Cl)C2)cc1 (stereo not drawn)	.	.	?	-14.8	.	-15.5%[46.1 µM]
O=C(CCc1ccccc1)N/N=C/c1cccc([N+](=O)[O-])c1	0.8%	.	7.5%	86.5	-1.2%	.
CC(=O)C(=Nc1ccc(Cl)cc1Cl)NNc1cccc(Cl)c1	10µM*	?	24.4%	-15.8	-25.7%	10µM*
